Among all 290,000 compounds or so, about 570 (0.2%) were called active. About 1% were inconclusive and are not listed. Rule as the data show it: active = inhibition mostly above about 51% (no sharp cut-off); inconclusive = no clear call, values can overlap the other calls; inactive = mostly below about 53%. Shown is part of a subset that was picked to be rich in actives.
Target: Voltage-dependent N-type calcium channel subunit alpha-1B (Homo sapiens) (UniProt Q00975)
Test: inhibitors of Mint1-CaV2.2 protein interaction, biochemical, HTRF (AID 2073)
Conditions: at 20 µM, stronger effect = higher value
[1] = measured here: average of repeat tests

Voltage-dependent N-type calcium channel subunit alpha-1B (Homo sapiens), sequence (Q00975 whole entry, looked up): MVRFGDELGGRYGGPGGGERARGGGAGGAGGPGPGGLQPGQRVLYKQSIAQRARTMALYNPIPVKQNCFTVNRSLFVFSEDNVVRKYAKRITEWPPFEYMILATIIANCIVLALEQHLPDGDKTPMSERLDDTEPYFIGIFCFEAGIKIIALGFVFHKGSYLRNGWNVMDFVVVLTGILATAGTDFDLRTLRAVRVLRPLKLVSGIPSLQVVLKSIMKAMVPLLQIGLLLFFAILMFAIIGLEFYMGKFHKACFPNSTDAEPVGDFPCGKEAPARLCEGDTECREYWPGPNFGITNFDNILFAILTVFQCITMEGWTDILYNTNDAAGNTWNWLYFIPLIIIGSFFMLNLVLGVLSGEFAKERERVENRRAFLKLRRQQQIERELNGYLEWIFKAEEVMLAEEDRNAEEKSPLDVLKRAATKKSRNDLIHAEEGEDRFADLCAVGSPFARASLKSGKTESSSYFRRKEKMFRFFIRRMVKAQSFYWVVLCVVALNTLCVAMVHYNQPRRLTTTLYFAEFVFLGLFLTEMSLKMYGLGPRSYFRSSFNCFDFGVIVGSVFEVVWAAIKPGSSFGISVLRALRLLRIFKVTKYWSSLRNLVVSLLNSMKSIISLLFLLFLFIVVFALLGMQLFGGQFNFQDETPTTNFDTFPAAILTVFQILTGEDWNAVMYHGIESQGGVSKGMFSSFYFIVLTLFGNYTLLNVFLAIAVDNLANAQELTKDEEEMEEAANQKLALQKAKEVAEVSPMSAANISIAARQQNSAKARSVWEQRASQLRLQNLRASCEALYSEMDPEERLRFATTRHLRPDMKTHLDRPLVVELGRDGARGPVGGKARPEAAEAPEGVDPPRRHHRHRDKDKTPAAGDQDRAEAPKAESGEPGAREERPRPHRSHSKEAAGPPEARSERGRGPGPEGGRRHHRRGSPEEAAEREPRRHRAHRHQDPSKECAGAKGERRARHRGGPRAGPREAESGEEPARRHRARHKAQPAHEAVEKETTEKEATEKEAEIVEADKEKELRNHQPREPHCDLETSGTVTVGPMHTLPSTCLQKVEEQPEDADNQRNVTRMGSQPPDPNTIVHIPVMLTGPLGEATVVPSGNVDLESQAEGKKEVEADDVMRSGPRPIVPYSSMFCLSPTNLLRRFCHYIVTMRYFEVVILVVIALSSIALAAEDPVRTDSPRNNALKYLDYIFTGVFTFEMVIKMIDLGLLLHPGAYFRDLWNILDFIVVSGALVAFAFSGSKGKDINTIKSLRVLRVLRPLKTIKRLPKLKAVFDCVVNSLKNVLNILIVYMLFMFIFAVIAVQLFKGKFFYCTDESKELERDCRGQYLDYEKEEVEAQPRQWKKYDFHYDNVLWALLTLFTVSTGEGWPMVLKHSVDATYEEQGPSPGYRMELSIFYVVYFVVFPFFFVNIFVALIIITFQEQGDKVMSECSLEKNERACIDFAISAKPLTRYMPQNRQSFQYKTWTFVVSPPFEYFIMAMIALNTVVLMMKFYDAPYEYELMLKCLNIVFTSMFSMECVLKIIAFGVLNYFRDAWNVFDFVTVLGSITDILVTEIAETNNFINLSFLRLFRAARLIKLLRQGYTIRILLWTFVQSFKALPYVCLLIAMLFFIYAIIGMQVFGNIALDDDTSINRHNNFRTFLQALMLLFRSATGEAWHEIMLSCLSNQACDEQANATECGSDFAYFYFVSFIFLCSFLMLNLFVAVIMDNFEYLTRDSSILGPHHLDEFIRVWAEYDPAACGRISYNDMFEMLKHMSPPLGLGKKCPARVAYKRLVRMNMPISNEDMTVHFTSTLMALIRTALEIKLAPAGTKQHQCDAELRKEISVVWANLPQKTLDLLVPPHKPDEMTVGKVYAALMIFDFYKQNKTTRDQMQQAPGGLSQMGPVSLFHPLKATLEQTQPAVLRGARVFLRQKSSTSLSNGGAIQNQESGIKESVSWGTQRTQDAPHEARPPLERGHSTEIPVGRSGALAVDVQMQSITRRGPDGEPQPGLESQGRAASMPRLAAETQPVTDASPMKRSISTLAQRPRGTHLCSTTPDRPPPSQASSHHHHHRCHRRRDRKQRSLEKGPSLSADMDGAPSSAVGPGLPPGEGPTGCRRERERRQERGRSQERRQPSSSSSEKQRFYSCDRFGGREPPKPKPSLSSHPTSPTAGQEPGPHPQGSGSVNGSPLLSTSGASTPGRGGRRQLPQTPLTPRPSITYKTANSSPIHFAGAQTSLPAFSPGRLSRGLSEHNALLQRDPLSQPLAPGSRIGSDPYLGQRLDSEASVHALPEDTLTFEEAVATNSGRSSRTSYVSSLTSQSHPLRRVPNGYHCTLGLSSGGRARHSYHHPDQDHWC

| Compound | inhibition | inhibition [1] [%] |
| --- | --- | --- |
| CN(C)C(=O)c1ccc(NC(=O)COc2ccc([N+](=O)[O-])cc2)cc1 | 5.1% (inactive) | – |
| COc1cc(C2CC(=O)N3CN(Cc4ccccc4)CSC3=C2C#N)ccc1OCc1ccccc1 (centres undefined) | 82.7% (inactive) | 44.4 |
| CC(C)CCN(C)C1CCN(S(=O)(=O)c2cccc(C(F)(F)F)c2)CC1 | 12.2% (inactive) | – |
| COc1cc(Cl)c(C)cc1NC(=O)c1ccc2c(SCC(=O)O)c3c(nc2c1)CCCC3 | 53.2% (active) | – |
| O=P(c1ccccc1)(c1ccccc1)C(O)c1ccco1 (centres undefined) | -0.2% (inactive) | – |
| CCCCOc1ccc(Cl)cc1CSc1nnc(C)n1N | -4.8% (inactive) | – |
| Cc1nc2c(c(=O)n1Cc1ccco1)c1nc3ccccc3nc1n2Cc1ccccc1 | 50.6% (active) | – |
| CCOC(=O)CNc1nc(Cl)nc(N2CCCCC2)n1 | 6.2% (inactive) | – |
| c1cnc(-c2noc(CN3CCN(C4C5CC6CC(C5)CC4C6)CC3)n2)cn1 (centres undefined) | -1.9% (inactive) | – |
| O=c1c2c([N+](=O)[O-])cc([N+](=O)[O-])cc2sn1Cc1ccccc1 | 43.2% (inactive) | – |
| CCCCCCn1c(=O)[nH]c2nc3cc(N)c(C)cc3nc2c1=O | 4.4% (inactive) | – |
| Oc1c(C=Nc2ccccc2)sc(=S)n1Cc1ccccc1 | -4.9% (inactive) | – |
| O=C(c1cccc(C(=O)N(c2ccccn2)C2CCCCC2)c1)N(c1ccccn1)C1CCCCC1 | -10.9% (inactive) | – |
| N#Cc1c(C(F)(F)F)cc(C2CC2)[nH]c1=O | 6.1% (inactive) | – |
| O=C(Nc1cccc(S(=O)(=O)NC2=NCCC2)c1)c1cc(-c2ccco2)nc2ccccc12 | 61.9% (active) | – |
| N#CC1=C2SCN(Cc3ccco3)CN2C(=O)CC1c1ccccc1F (centres undefined) | 84.1% (inactive) | 33.2 |
| N=C1C(c2nc3ccccc3s2)=C(O)CN1NC(=O)c1ccccc1[N+](=O)[O-] | 14.9% (inactive) | – |
| Cc1[nH]cnc1C(=O)N/N=C/c1ccc([N+](=O)[O-])s1 | -7.6% (inactive) | – |
| CCn1cc(-c2ccnc3cc(C(=O)O)nn23)c(C)n1 | 39.6% (inactive) | – |
| Cc1ccc(Nc2nc(-c3c(C)nc4ncccn34)cs2)cc1 | 7.5% (inactive) | – |
| Cc1ccc(CNC(=O)c2ccc3c(c2)NC(=O)CS3)cc1 | -5.9% (inactive) | – |
| O=C(Nc1ccc2oc(-c3ccccc3Cl)nc2c1)c1ncn[nH]1 | 28.3% (inactive) | – |
| Cc1ccc(NC(=O)c2ccccc2)cc1 | -4.2% (inactive) | – |
| CNC(=S)NNC(=O)Cc1ccc(OC)c(OC)c1 | -18.7% (inactive) | – |
| O=C(NCc1ccccc1)c1sc(=S)n2c1[nH]c(=O)c1ccccc12 | -8.6% (inactive) | – |

| Compound | inhibition | inhibition [1] [%] |
| --- | --- | --- |
| CCc1ccc(C(=O)NNc2ccc(Cl)cc2)cc1 | -10.8% (inactive) | – |
| Nc1ccc2nc(-c3cc(Cl)c(N)c(Cl)c3)[nH]c2c1 | 39.9% (inactive) | – |
| COc1cccc(NC(=O)c2ccc(-c3ccccc3[N+](=O)[O-])o2)c1 | 52.1% (inactive) | 1.4 |
| Cc1ccccc1/C=C1\SC(=S)N(/N=C/c2cc([N+](=O)[O-])ccc2O)C1=O | 5.4% (inactive) | – |
| Cc1cc(NC(=O)OC2CCCCC2)ccc1[N+](=O)[O-] | -7.7% (inactive) | – |
| Cc1oc(-c2ccccc2F)nc1CS(=O)(=O)CC(=O)N1CCCCCC1 | -4.2% (inactive) | – |
| O=C(Nc1ccccc1C(=O)O)c1ccc2c(c1)C(=O)N(c1cccc([N+](=O)[O-])c1)C2=O | 11.2% (inactive) | – |
| O=C1NC(=Nc2ccccc2)/C(=C/c2ccco2)S1 | 24.1% (inactive) | – |
| COc1ccc(OC)c(C2CC(=O)N3CN(c4ccccc4F)CSC3=C2C#N)c1 (centres undefined) | 29.3% (inactive) | – |
| O=C(NCc1ccco1)c1cnc2ccccn2c1=O | 0.3% (inactive) | – |
| CN(C)C(=O)c1ccc(NC(=O)CSc2nc3ccccc3[nH]2)cc1 | -1.1% (inactive) | – |
| O=C(N/N=C/c1ccc([N+](=O)[O-])o1)c1cn(-c2ccccc2)nc1-c1ccc(Cl)cc1 | 67.5% (active) | – |
| CCc1ccc(Nc2n[n+](-c3ccccc3)c(-c3ccc(OC)c(Br)c3)s2)cc1 | 19.2% (inactive) | – |
| CCN(CC)C(=O)C(=O)Nc1ccc(OC)c(Cl)c1 | 1.5% (inactive) | – |
| CC(=O)Oc1ccc2c(=O)c(/C=N/c3cc(=O)[nH]c(=S)[nH]3)coc2c1 | 23.2% (inactive) | – |
| COc1ccc(N2CCN(C(=O)c3ccc4c(=O)n5c(nc4c3)CCCCC5)CC2)cc1 | -6.5% (inactive) | – |
| COc1cccc(-c2nc(NCc3cccnc3)c3ccccc3n2)c1O | 14.2% (inactive) | – |
| CCOC(=O)c1sc2nc3c(SCCC#N)cc(C(=O)c4cc(F)ccc4O)cn3c(=O)c2c1C | 43.6% (inactive) | – |
| COc1ccc(Cl)cc1NC(=O)c1ccc2c(SCC(=O)O)c3c(nc2c1)CCCC3 | 12.3% (inactive) | – |
| Cc1ccc(C(=O)NCCSc2ccccc2)cc1S(=O)(=O)Nc1ccccc1 | -1.8% (inactive) | – |
| O=C(O)CC/C(=C\c1ccc(Cl)c([N+](=O)[O-])c1)c1nc2ccccc2s1 | 6.1% (inactive) | – |
| Nc1c(Cl)ncnc1N/N=C/c1ccncc1 | -9.8% (inactive) | – |
| CCN=C1NN=C(c2cc(C)n(Cc3ccco3)c2C)CS1 | 57.5% (active) | – |
| O=C1/C(=C/c2ccco2)CCc2ccccc21 | 15.3% (inactive) | – |
| CC(C)CC(NC(=O)c1ccccc1)C(=O)N/N=C/c1ccco1 (centres undefined) | 3.7% (inactive) | – |

| Compound | inhibition | inhibition [1] [%] |
| --- | --- | --- |
| CCOC(=O)c1cc2c(=O)n3ccccc3nc2n(Cc2ccco2)c1=NC(=O)c1ccc(OC)cc1 | 33.1% (inactive) | – |
| O=C(NCCO)c1cccc(Nc2nc(-c3ccccc3)c3cc(Cl)ccc3n2)c1 | 11.1% (inactive) | – |
| CSc1nc(N2CCN(CCO)CC2)c2sc3nc(-c4ccco4)c4c(c3c2n1)CCC4 | 64% (active) | – |
| Fc1cccc2sc(Nc3nnc(-c4ccccc4)o3)nc12 | 38.5% (inactive) | – |
| O=C(N/N=C1\CCCc2ccccc21)c1cccc(Br)c1 | -12.7% (inactive) | – |
| COc1ccc(C2CC(=O)N3CN(Cc4ccco4)CSC3=C2C#N)cc1 (centres undefined) | 76.3% (inactive) | 19.2 |
| O=C(Nc1ccc(S(=O)(=O)Nc2nccs2)cc1)c1ccc(N2C(=O)c3ccccc3C2=O)cc1 | 58.8% (active) | – |
| O=C(NNc1ccccc1)Nc1ccccc1F | -15.6% (inactive) | – |
| Cc1cc(C)c(NC(=O)CN2CCN(c3ccccn3)CC2)c(C)c1 | -1.2% (inactive) | – |
| Cc1ccc(/C=C/C(=O)NCC2COc3ccccc3O2)o1 (centres undefined) | 72.5% (active) | – |
| COc1ccc(/C=C2\SC(=O)N(CCC(=O)Nc3ccc(S(=O)(=O)Nc4nccs4)cc3)C2=O)cc1 | 25.3% (inactive) | – |
| CCOc1cc(C(=O)O)cc(Cl)c1OC | 0.7% (inactive) | – |
| Cc1ncc(CO)c(/C=N/NC(=S)Nc2ccc(C(C)C)cc2)c1O | 16.5% (inactive) | – |
| CC(C)O/C(=N\S(=O)(=O)c1ccc(Cl)cc1)c1ccccc1 | 3.7% (inactive) | – |
| O=C(O)c1cccnc1-c1ncccc1C(=O)O | -7.6% (inactive) | – |
| COC(=O)c1c(NC(=O)COC(=O)c2ccc(NC(=O)CC#N)cc2)sc2c1CCCCC2 | 78.4% (active) | – |
| O=C(NN1C(=O)C2C(C1=O)C1C=CC2C12CC2)c1ccncc1 (centres undefined) | 6% (inactive) | – |
| COc1ccc(-c2cc(C(F)(F)F)c(C#N)c(SCC(=O)O)n2)cc1 | 22% (inactive) | – |
| Cc1ccccc1NC(=S)NCc1cccs1 | 5.6% (inactive) | – |
| NC(=O)c1ccccc1NC(=O)CN1CCOCC1 | -0.5% (inactive) | – |
| c1ccc2c(c1)CCN(CCCNc1nc3ccccc3n3cnnc13)C2 | 50.8% (active) | – |
| CCCCOc1ccc(-c2cc(C(F)(F)F)c(C#N)c(SCC(=O)O)n2)cc1 | 60.7% (active) | – |
| Cc1ccc(Cl)cc1N1CCN(C(=O)Cn2ncn3cccc3c2=O)CC1 | -1.5% (inactive) | – |
| COC(=O)/C=C1/SC(=Nc2ccc(C)cc2C)NC1=O | 0.9% (inactive) | – |
| c1ccc(Cc2nnc3sc(-c4cccnc4)nn23)cc1 | -12.8% (inactive) | – |

| Compound | inhibition | inhibition [1] [%] |
| --- | --- | --- |
| CCCOC(=O)/C(=C\C=C\c1ccco1)NC(=O)c1ccccc1 | 66.6% (active) | – |
| COC(=O)C1C(=O)NC(SC)=C(C#N)C1c1ccccc1F (centres undefined) | 8% (inactive) | – |
| COc1cc(C(=O)N/N=C/c2sc(N3CCOCC3)nc2-c2ccccc2)cc(OC)c1OC | 4.4% (inactive) | – |
| CC(C)(C)c1cc(N)on1 | -7.8% (inactive) | – |
| O=C(/C=C/c1ccco1)NCC1COc2ccccc2O1 (centres undefined) | 11% (inactive) | – |
| O=C(N/N=C/c1ccc(O)cc1O)c1ccc(CN2C(=O)c3cccc4cccc2c34)cc1 | 69.5% (active) | – |
| COc1cc(OC)cc(-c2nnc(Nc3nc4c(F)cccc4s3)o2)c1 | 56.7% (active) | – |
| COc1cc(N=c2ssnc2Cl)c(OC)cc1Cl | 46.5% (inactive) | – |
| Cc1cc(C)c2nc(-c3ccccn3)cc(C(=O)Nc3ccc(S(=O)(=O)Nc4cc(C)on4)cc3)c2c1 | 39.7% (inactive) | – |
| CC(C)(C)NC(=O)CN(C(=O)C1(C)CC(=O)N=C2C=CC=CN21)C1CCCC1 (centres undefined) | 9.2% (inactive) | – |
| O=C(NNc1nc(-c2ccc(F)cc2)cs1)c1ccccc1 | 71.1% (active) | – |
| CCOc1ccc(S(=O)(=O)NCc2cccnc2)cc1C(C)C | 1.4% (inactive) | – |
| COc1ccc(C(=O)NCCCOc2cccc(NC(C)=O)c2)cc1 | 21.8% (inactive) | – |
| COCc1c(C(=O)OCC(=O)NCCN2C(=O)CSC2=O)oc2ccccc12 | 1.8% (inactive) | – |
| CCOC(=O)/C(C#N)=C/c1cccc(F)c1 | 15.3% (inactive) | – |
| CCCCn1ccnc1C | -1.1% (inactive) | – |
| CC(=O)C1(C)OC(N)=C(C#N)C(c2ccccc2)C1(C#N)C#N (centres undefined) | 48% (inactive) | – |
| O=C1C2C3C=CC(C3)C2C(=O)N1c1ccc(-c2nc3ccccc3o2)cc1 (centres undefined) | 15.5% (inactive) | – |
| CCN(CC)CCNC(=O)c1ccc(NC(=O)COc2ccccc2F)cc1 | -0.2% (inactive) | – |
| C/C(CC(=O)Nc1ccc2c(c1)OCCO2)=N\NC(=O)COc1ccccc1 | 1.2% (inactive) | – |
| Cc1cc(C)c2nc(-c3ccccn3)cc(C(=O)Nc3ccc(S(=O)(=O)Nc4onc(C)c4C)cc3)c2c1 | 51% (active) | 52.5 |
| CC(C)NC(=O)C1(S(=O)(=O)c2ccccc2)CC=CC1 | 4.8% (inactive) | – |
| O=c1cc(/N=C/c2coc3cc(Br)ccc3c2=O)[nH]c(=S)[nH]1 | 14.4% (inactive) | – |
| N#Cc1ccsc1NC(=O)CSc1nnnn1-c1ccc(O)cc1 | 50.6% (active) | – |

From PubChem BioAssay AID2073 (Sanford-Burnham Center for Chemical Genomics, 2009)
